# The list is not random: actives were taken first. Their share in the collection is about 2.2%.
# NCF1 inh: blocks human p47phox regulatory protein of NADPH oxidases; P14598; p47phox/p22phox peptide binding, fluorescence polarization, 2 h; inhibition, % at 24.7 µM; 220,000 tested, 0.53% active;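 active = inhibition above about 30%, limit read from the data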;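 also: 0% = p47phox with labelled peptide and 100% = labelled peptide alone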
# Target sequence (P14598 whole entry, looked up): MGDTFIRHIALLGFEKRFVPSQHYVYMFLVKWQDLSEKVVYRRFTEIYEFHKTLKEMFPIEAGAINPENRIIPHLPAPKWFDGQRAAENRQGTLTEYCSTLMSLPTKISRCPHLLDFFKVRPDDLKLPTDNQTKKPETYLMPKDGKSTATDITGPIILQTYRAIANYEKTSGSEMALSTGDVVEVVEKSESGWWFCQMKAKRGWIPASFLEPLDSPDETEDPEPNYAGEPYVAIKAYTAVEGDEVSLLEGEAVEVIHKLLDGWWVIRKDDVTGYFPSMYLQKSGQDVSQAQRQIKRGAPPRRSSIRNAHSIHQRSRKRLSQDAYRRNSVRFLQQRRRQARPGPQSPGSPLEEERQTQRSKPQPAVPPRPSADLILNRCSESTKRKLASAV
# Redox H2O2 prof: compounds producing H2O2 with reducing agent – biochemical, NIH compound library profiling, artefact control for MLSCN library redox annotation, primary screen | activation, % at 10 µM | 200,000 tested, 0.03% active | DTT-dependent redox cycling H2O2, phenol red/HRP absorbance; 100% = 100 µM peroxide control, 0% = buffer;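 active = activation of at least 50% relative to the plate's high and low controls in the primary single-dose screen; inactive = activation below 50%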;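 also: compound incubated with DTT at 0.8 mM final as the reducing agent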
# HMGR II inh: E. faecalis class II HMG-CoA reductase inhibition | 190,000 tested, 0.41% active | inhibition, % at 10 µM | purified E. faecalis HMGR, NADPH absorbance 340 nm kinetic;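 active = inhibition above a set limit, the median over all tested compounds plus 3 SD, cut at about 9.5% in these data; inconclusive = no clear call, values can overlap the other calls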;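 also: enzyme runs in reverse so mevalonate oxidation gives rising NADPH absorbance; 0% = complete reaction with DMSO and 100% = background rate lacking mevalonate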
# Autophagy mod: modulators of autophagy; MEF GFP-LC3 puncta imaging; test concentration mostly 10 µM; calls only at 10 µM (by protocol); 190,000 tested, 0.98% active;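 active = percentage of spot-positive cells more than 3 SD above its plate mean, without a fluorescence outlier flag or 80% toxicity; inconclusive = no clear call, values can overlap the other calls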;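 also: spot-positive cell cutoff set from DMSO-treated cells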
# Ins promoter up: MIN6 insulin promoter up-regulation; MIN6 insulin promoter-GFP reporter, high-content imaging; active compounds read high; z-score at 5 µM; 190,000 tested, 0.3% active;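 active = z-score above 3 at 5 µM with at least 500 cells counted in the well; inconclusive = wells under 500 cells, flagged as cytotoxic or low count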
# Arbovirus anti: blocks arbovirus infection; arbovirus infection cell-based antiviral screen; inhibition, % at 10 µM; 200,000 tested, 0.37% active; in the data active = inhibition above about 30%
# Numbers without * were called inactive; i = inactive; ? = inconclusive; · = no result given; + = active, no number.
SMILES,NCF1 inh,Redox H2O2 prof,HMGR II inh,Autophagy mod,Ins promoter up,Arbovirus anti
O=C(CSc1ncc(-c2ccc(F)cc2)[nH]1)N1CCCCC1,-5,3,-2,i,-0.49,0
O=C(O)/C=C/C(=O)Nc1ccc(OC(F)(F)F)cc1Br,0,·,·,·,-0.05,·
CCOc1ccc(N2C(=O)C(c3ccccc3)=C(c3nc4ccccc4s3)C2NC(C)=O)cc1 (centres undefined),-17,2,-2,i,·,-4
Cc1ccc(CNC(=O)COC(=O)Cn2nc(C)c([N+](=O)[O-])c2C)cc1,-15,-1,8,i,0.46,2
CC(=O)Nc1ccc(OS(=O)(=O)c2ccc([N+](=O)[O-])cc2)cc1,1,0,-1,i,-0.57,-9
CCN(CC)CC(C)OC(=O)c1ccccc1Cl (centres undefined),-17,-2,1,+,-0.09,2
CC1=NOC(=O)/C1=C\c1ccc(-c2cccc(Cl)c2)o1,-41,1,0,i,0.7,-34
N#Cc1ccc(-c2ccc(Cl)cc2)nc1SCC(=O)c1cccc(Cl)c1,-5,0,-2,+,6.9*,-6
O=[N+]([O-])c1ccc(-c2cnc(NO)nc2)cc1,-11,0,2,i,-0.23,-14
Cc1sc(NC(=O)Cn2cnnn2)nc1-c1ccc(Cl)cc1,-6,-2,-2,i,1.2,18
NC(=O)CCn1c(=O)oc2ccccc21,68*,1,1,i,-1.4,1
CC(=O)Nc1ccc(NC(=O)COC(=O)c2c3c(nc4ccccc24)CCN(Cc2ccccc2)C3)cc1,-30,1,-9,+,-0.84,18
COc1ccc2cc(C3CC(c4ccco4)=NN3S(=O)(=O)c3ccccc3)c(Cl)nc2c1 (centres undefined),-71,0,-4,i,-1.1,-5
CC(=O)Nc1ccc2nc(CN3CCN(CC=C(C)C)C(CCO)C3)ccc2c1 (centres undefined),-14,-2,1,i,0.75,-2
COc1ccc(NS(=O)(=O)c2cccc(-c3nnc4n3CCCCC4)c2)cc1,-4,-1,1,i,0.1,3
O=C(Nc1ccc(N2CCCCC2)cc1)c1ccc2c(c1)OCCO2,-16,0,27*,i,·,9
O=C1NC(=S)N/C1=C\c1ccc(N2CCOCC2)cc1,-40,0,-7,i,1.1,-2
CC(C)NCC(O)(c1ccc(Cl)cc1)c1ccc(Cl)cc1,-4,0,13*,i,-1.3,-30
CCC/C(O)=C1\C(=O)CCCC1=NCCc1c(C)[nH]c2ccc(OC)cc12,-7,-1,-4,i,1.4,11
O=C(NCc1cccnc1)c1cccc(F)c1,4,-3,4,+,-0.46,9
S=C(NCc1ccc2[nH]c3c(c2c1)CCCC3)Nc1ccccc1,-13,0,9.8*,i,0.18,-30
COc1ccc2c(c1)CC/C(=C/c1cc(OC)c(OC)c(OC)c1)C2=O,-14,0,-3,i,2.1,6
COC(=O)c1nnn(-c2cccc(Cl)c2)c1C(=O)OC,3,·,·,·,·,·
COc1ccc(OCCn2cc(/C=N/NC(=O)c3ccncc3)c3ccccc32)cc1,-43,1,0,i,-0.47,16
COC(=O)CC(c1ccc(OC)c(OC)c1)c1ccc(OC)c(OC)c1,-5,0,-4,i,0.25,5
SMILES,NCF1 inh,Redox H2O2 prof,HMGR II inh,Autophagy mod,Ins promoter up,Arbovirus anti
CCN1C(=O)/C(=C\N2CCCc3ccccc32)SC1=S,-15,0,-5,i,-0.02,-2
CC(=O)Oc1cc(C(C)C)c(OCCN(C)C)cc1C,-9,0,9.7*,i,·,8
O=[N+]([O-])c1ccc(Oc2cccc(F)c2)c2ccncc12,-1,1,0,+,-0.22,1
CCC(C(=O)c1ccccc1)P(=O)(NN)c1ccccc1 (centres undefined),-3,·,·,·,0.26,·
COc1ccc(OC)c(-c2nnc(-c3ccc(C)o3)o2)c1,-17,1,-2,i,-0.84,20
CCC(C(=O)Nc1cccc(C(=O)O)c1C)c1ccccc1 (centres undefined),-11,-1,-7,i,-0.79,9
COc1ccc2nc(SCC(=O)N3CC(=O)Nc4ccccc43)c(C#N)cc2c1,-93,0,1,i,-0.21,-22
Cc1nc2c(-c3ccccc3)c(C)nn2c(SCC(N)=O)c1Cc1ccccc1,-10,·,·,·,-0.73,·
Nc1ccc2oc(-c3ccccn3)nc2c1,-11,3,-5,i,0.23,-12
Cc1ccc(C(=O)COC(=O)c2ccc3c(c2)C(=O)N(c2cccc4ncccc24)C3=O)cc1,84*,0,2,i,0.43,5
COCCN1C(=O)/C(=C/c2ccc(N3CCCC3)cc2)SC1=S,-30,-1,1,+,·,-6
O=C(NNC(=S)NC1CCCCC1)c1ccc(Cl)s1,-4,1,2,i,-0.02,38*
O=C1CC(SC2=NCCS2)C(=O)N1c1cccc(Cl)c1Cl (centres undefined),-11,0,1,i,·,1
Cc1ccc(NS(=O)(=O)c2ccc3c(c2)NC(=O)CC(=O)N3)cc1C,-4,0,9.9*,i,-2.2,22
COc1cc(/C=C(/C(=O)c2cccs2)c2nc3ccccc3[nH]2)cc(OC)c1O,-42,-1,3,+,·,-38
O=C(COC(=O)c1cc(S(=O)(=O)N2CCOCC2)ccc1O)NCC1CCCO1 (centres undefined),-16,0,-1,i,3.8*,8
CN1/C(=C\C=O)C(C)(C)c2ccccc21,-147,0,-1,i,-2.4,18
CCc1ccccc1NC(=O)CN(C)C(=O)CSc1nn(-c2ccc(F)cc2)c(=S)s1,-19,1,-4,i,0.12,-4
CN=C1c2cc3cc(OC)ccc3n2CCN1Cc1ccccc1,-5,0,-4,+,-0.98,-16
CCOC(=O)CNC(=S)N1CCn2c(nc3ccccc32)C1,-6,0,-1,i,·,-2
CCc1ccc(/C(C)=N\Nc2ccc([N+](=O)[O-])cc2)cc1,-7,3,-4,+,1.9,-1
CNc1ccccc(-c2ccc3ccccc3n2)c1=O,-2,0,2,i,0.09,1
CCOC(=O)c1ccc(N2CCN(C(C)=O)CC2)c(NC(=O)c2cccnc2)c1,-3,0,-3,i,-1.8,-2
CCCCOC(=O)c1nc[nH]c1C(=O)OCCCC,-1,1,19*,i,0.17,24
O=C(CSc1nc2ccc(Cl)cc2o1)NCc1ccc2c(c1)OCO2,-11,0,-2,i,4*,7
Cc1ccc(S(=O)(=O)N2CCCC(C(=O)NCc3ccco3)C2)cc1Cl (centres undefined),-15,0,13*,i,0.47,0

# Compound activity from PubChem BioAssay.
